Screening data (PubChem)
HT1080-NT tox: qHTS for induction of synthetic lethality in tumor cells producing 2HG: qHTS for the HT-1080-NT fibrosarcoma cell line | HT-1080-NT fibrosarcoma viability, CellTiter-Glo ATP luminescence, 48 h | Potency, µM (highest dose often 46.1 µM), without a hit: top-dose activity, negative = less viability, actives largely listed as cytotoxic | 360,000 tested, 1.6% active;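 note: NT is the 2HG producing partner of a matched IDH1 knockdown line; potency is the fitted concentration of half-maximal effect; 0% = DMSO-treated cells and -100% = media-only wells without cells; nearly all actives have a fitted effect of over 55% in size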
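Luminescent CellTiter-Glo readout after 48 hours of compound exposure at 37 degrees C defined viability of HT-1080-NT cells. Activity was normalized to DMSO wells and cell-free media wells; concentration-response curves were fitted and assigned curve classes.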
DT40 TDP1 no CPT: qHTS for Inhibitors of human tyrosyl-DNA phosphodiesterase 1 (TDP1): qHTS in cells in absence of CPT. DT40 Tdp1-/- hTDP1 cells, no CPT, ATP luminescence, 48 h. Potency, µM (highest dose often 46.2 µM), for inactives: at the top dose activity change, negative = growth inhibition, hits mostly inhibitors. 420,000 tested, 15% active; note: potency is the fitted concentration of half-maximal effect; nearly all actives have a fitted effect of over 55% in size
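Readout: luminescence from CellTiter-Glo after 30 min in the dark at RT. Cells: DT40 Tdp1-/- with stable hTDP1, 400/well. Exposure: compounds alone, ≥48 hr, 37 °C.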
TDP1 cell CPT: qHTS for Inhibitors of human tyrosyl-DNA phosphodiesterase 1 (TDP1): qHTS in cells in presence of CPT. 420,000 tested, 12% active. chicken DT40 Tdp1-/-;hTDP1 cells + 20 nM CPT, ATP luminescence, 48 h. Potency, µM (highest dose often 46.2 µM), without a hit: at the top dose activity change, negative = growth inhibition, usual class: inhibitors. AID 686979, 2013; note: potency is the fitted concentration of half-maximal effect; nearly all actives have a fitted effect of over 55% in size
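Cell growth measured by CellTiter-Glo luminescence after a minimum 48 h, 37 C compound exposure with 20 nM CPT in Tdp1-knockout DT40 cells stably expressing hTDP1, seeded 400/well; qHTS titration format.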
IL1B secr inh: qHTS for Inhibitors of Inflammasome Signaling: IL-1-beta AlphaLISA Primary Screen | AID 743279, 2014 | 360,000 tested, 4.7% active | activity change, % at 57.5 µM | THP-1 LPS/ATP IL-1B secretion, AlphaLISA, 16 h; active compounds read low; in the data active = activity change below about -50%; inconclusive = mostly about -30% to -49%
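Secreted IL-1B measured by AlphaLISA bead assay after 16 h compound exposure of THP-1 cells; compounds (final up to 57.5 uM) added 1 h before LPS (250 ng/mL) and ATP (1.25 mM) stimulation; lower signal means less secretion.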
HT1080 IDH1KD tx: qHTS for induction of synthetic lethality in tumor cells producing 2HG: qHTS for the HT-1080-IDH1KD cell line. HT-1080 IDH1 knockdown viability, ATP luminescence, 48 h. Potency, µM (top dose mostly 46.1 µM), without a hit: at the highest dose activity, negative = toxicity, usual class: cytotoxic. 360,000 tested, 2% active. AID 686971, 2013;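 note: potency is the fitted concentration of half-maximal effect; 0% = DMSO wells and -100% = cell-free medium wells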
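Cytotoxicity counter-line: IDH1KD HT-1080, 48 h, CellTiter-Glo. Curves classed by r2, magnitude and activity.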
* hit, by the source's call; ? = inconclusive; . = not tested or not shown; [ ] = another dose, or the depositor's remark. Only some compounds are listed: those with a hit (about 19% of all), similar ones and a draw of the others. Unless noted, calls come from the whole dose curve; as a rule, active = well fitted curve in the direction sought with a large enough effect; inconclusive = small, poorly fitted or top-dose-only effect, or another doubt; inactive = no such curve, though single readings can be large; an effect the other way counts as inactive or inconclusive. Unless noted, % is set by controls: 0 for no effect and ±100 for the full control effect.

SMILES	HT1080-NT tox	DT40 TDP1 no CPT	TDP1 cell CPT	IL1B secr inh	HT1080 IDH1KD tx
COc1ccc(NC(=O)CSc2nc(N)cc(N)n2)cc1S(=O)(=O)N1CCCCC1	2%	16%	-9%	0	0%
CCCN1C(=O)c2ccccc2NC1c1cc(OC)c(OC)c(OC)c1 (stereo not drawn)	4%	-28%	-13%	15	1%
COc1ccc(NC(=O)Cc2coc3ccc4ccccc4c23)cc1S(=O)(=O)N1CCOCC1	-23%	?	?	-6	-23%
COc1ccc(Nc2cc(C)nc3nc(C)nn23)cc1Cl	-11%	-13%	-18%	-21	-6%
O=C(NCCC(=O)N1CCN(c2ccccc2O)CC1)c1ccc(Br)cc1	-1%	-30%	?	-8	-1%
COc1ccc(CC(=O)NNS(=O)(=O)c2cccc([N+](=O)[O-])c2)cc1OC	21%	1%	-10%	21	5%
CCCCCCn1c(CN2CCN(C(=O)OCC)CC2)nc2c1c(=O)n(C)c(=O)n2C	3%	?	21µM*	16	6%
CCCC[n+]1ccn(C2=C([O-])c3ccccc3C(=O)/C2=N\S(=O)(=O)c2ccc(Cl)cc2)c1	?	9.2µM*	8.2µM*	43	?
Cc1cc(Oc2ccc(Br)cc2)nc(SCC(=O)c2ccccc2)n1	-1%	21µM*	23µM*	24	-5%
Cc1cc(C)c(NC(=S)N(CCN2CCCCC2)Cc2ccco2)c(C)c1	-26%	16µM*	?	-3	-1%
COC(=O)C1CCCCN1Cc1ccc2c(c1)CN(Cc1cn[nH]c1-c1ccc(F)cc1)CCO2 (stereo not drawn)	.	?	1%[9.04 µM]	.	.
CCN(N=O)c1ccc(/C=C2\C=Cc3ccccc32)cc1	.	-26%	4%	.	.
Cc1cc(C)cc(-n2ncc3c2CCCC3NC(=O)c2ccccc2N2CCOCC2)c1 (stereo not drawn)	?	16µM*	?	-19	16µM*
CC(C)CC(=O)N1CCN(Cc2ccc(Cl)cc2)CC1	7%	?	-3%	-18	15%
CCC(=O)NC1CCN(C(=S)NC)CC1	6%	0%	0%	13	-4%
CCC(CC)c1nnc(NC(=O)c2c(C)nn(Cc3ccccc3Cl)c2C)s1	-19%	-26%	23µM*	23	2%[9.24 µM]
COc1cc(/C=C2\CCc3ccccc3C2=O)cc(OC)c1OC	-13%	16µM*	18µM*	-101*	?
O=C(O)CCCC(=O)Nc1ccc(OCc2nc3ccccc3s2)cc1	-4%	?	10%	22	-7%
Cc1cc(NC(=O)c2nn(C)c(C)c2Br)no1	14%	0%	-17%	7	13%
COc1cc(/C=C/C(=O)OCC(=O)N2CCN(C(=O)c3ccco3)CC2)ccc1O	7%	-15%	-3%	7	0%
CC(=O)C1=C(C)NC(SCC(=O)c2ccc(F)cc2)=C(C#N)C1c1ccco1 (stereo not drawn)	?	?	?	-85*	?
O=C1Nc2ccc(Br)cc2C1=Nc1cccnc1	?	8.2µM*	12µM*	33	?
CN1/C(=C\C(=O)COC(=O)c2ccc(O)c(O)c2)C(C)(C)c2ccccc21	0%	6.5µM*	6.5µM*	5	?
CCOc1cc(NC(=S)NCC2CCCO2)c(OCC)cc1NC(=O)C1CC1 (stereo not drawn)	11%	4.6µM*	-3%	-7	-4%
